Each structure is given as a SMILES string. About 3,800 (1.1%) of roughly 360,000 compounds were called active. Many of the other results were omitted from the sample, so actives are more common in it than they were. Unmarked numbers belong to inactive results.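 The calls were made as follows: active = compounds causing at least 50% loss of cell viability in the single-dose screen, relative to plate controls; inactive = the rest.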

This assay can be described thus: TRAIL-exposed caspase-8 expressing cell killing – NB7+C8 cells, ATPlite luminescence, TRAIL sensitizer project, primary screen (AID 624354). To be noted: at 10 µM, active compounds read high. On the technique in general: Cellular ATP, detected with luciferase, serves as a proxy for viable cell number.
Take `CN(C)C(=O)c1cccc(-c2cnc3c(NC=O)cc(-c4ccc(F)cc4)cn23)c1`: the inhibition (viability loss, TRAIL sensitization) was 16.1%.

With `Cc1ccc(S(=O)(=O)N(C)C)cc1NC(=O)c1ccc(-n2cncn2)c([N+](=O)[O-])c1`, the inhibition (viability loss, TRAIL sensitization) was -6.94%.

In the case of `CC(=O)N1c2ccc(S(=O)(=O)N3CCCC(C(=O)NCc4ccc(Cl)cc4)C3)cc2CC1C` (configuration not stated), the inhibition (viability loss, TRAIL sensitization) is 15.2%.

Consider `Cc1ccc(N/C=C/C(=O)c2ccccc2)cc1C`, for which the inhibition (viability loss, TRAIL sensitization) was 78.5% (active).

For the compound `CN(C)c1nc(N)nc(CSc2nnnn2-c2cccc3ccccc23)n1`, the inhibition (viability loss, TRAIL sensitization) is 40.6%.

Turning to `CCOC(=O)N1CCN(C(=O)COC(=O)c2cccc(S(C)(=O)=O)c2)CC1`, the inhibition (viability loss, TRAIL sensitization) was -12.4%.

As to `Cc1ccc(C(=O)COC(=O)c2cccc(N3C(=O)c4c(C)nc5ccccc5c4C3=O)c2)cc1C`, the inhibition (viability loss, TRAIL sensitization) was 60.1% (active).

As for `CCCc1nn2c(=O)cc(CSCC(=O)Nc3cccc(C)c3)nc2s1`, the inhibition (viability loss, TRAIL sensitization) is -0.888%.

Consider `Cc1nn(-c2ccccc2)nc1C(=O)OCC(=O)N1CCCCC1C` (configuration not stated), for which the inhibition (viability loss, TRAIL sensitization) is 10.3%.

In the case of `O=C(CN1CCCC1)Nc1sc2c(c1C(=O)Nc1ccccc1)CCCC2`, the inhibition (viability loss, TRAIL sensitization) was 20.1%.

As to `COc1ccc(CCNc2cc(N3CCN(C(=O)c4ccccc4OC)CC3)ccc2[N+](=O)[O-])cc1OC`, the inhibition (viability loss, TRAIL sensitization) was 39.3%.

As for `CCN(CC(=O)NC1CCS(=O)(=O)C1)c1nc(-c2cccnc2)nc2ccccc12` (configuration not stated), the inhibition (viability loss, TRAIL sensitization) was 11.4%.

With `Cc1csc(SCC(=O)Nc2ccc(C)c(S(=O)(=O)N(C)C)c2)n1`, the inhibition (viability loss, TRAIL sensitization) is 1.13%.

For the compound `C[C@@H]1CN([C@@H](C)CO)C(=O)c2cc(NS(C)(=O)=O)ccc2O[C@@H](C)CCCCO[C@H]1CN(C)C(=O)Nc1ccc2c(c1)OCO2`, the inhibition (viability loss, TRAIL sensitization) was -14.6%.

Regarding `Cc1cccc(N2Cc3ccccc3C2=NC(=O)c2ccc(Cl)nc2)c1`, the inhibition (viability loss, TRAIL sensitization) is 4.62%.

For `Cc1ccc(CN2CCN(Cc3cccc(C)n3)CC2CCO)cc1` (configuration not stated), the inhibition (viability loss, TRAIL sensitization) was 0.251%.

In the case of `COC(=O)C1=C[C@@H](C(=O)OC)[C@@H]2C3=C(C(=O)[C@]2(C)NC(=O)c2ccccc2)[C@H](C)n2c(=O)n(C)c(=O)n2[C@@H]3C1`, the inhibition (viability loss, TRAIL sensitization) is -3.47%.

Regarding `NC(=O)c1c(NC(=O)c2ccccc2)sc2c1CCCC2`, the inhibition (viability loss, TRAIL sensitization) is 53.3% (active).

As for `CC1C(=O)N(Cc2ccccc2)c2ccccc2N1C(=O)c1ccccc1` (configuration not stated), the inhibition (viability loss, TRAIL sensitization) is -0.863%.

On to `CCc1ccc(CNC(=O)C2CCN(c3nnc(C)c4c(C)n(-c5ccc(C)cc5)nc34)CC2)cc1`, for which the inhibition (viability loss, TRAIL sensitization) was 84.7% (active).

For `CC(C(=O)Nc1ccccc1-c1ccccc1)N1CCOCC1` (configuration not stated), the inhibition (viability loss, TRAIL sensitization) was -42%.

Regarding `COc1ccccc1C(=O)NCCC(=O)N(C)Cc1cccnc1`, the inhibition (viability loss, TRAIL sensitization) was 10.4%.

`Cc1ccc([N+](=O)[O-])cc1S(=O)(=O)N1CCCN(C)CC1`: the inhibition (viability loss, TRAIL sensitization) was 1.18%.

For the compound `COc1cc2nnn(-c3ccncc3)c2cc1OC`, the inhibition (viability loss, TRAIL sensitization) was -16.3%.

On to `CC(C)Nc1ccc(-n2nc3ccccc3[n+]2[O-])cc1`, for which the inhibition (viability loss, TRAIL sensitization) was 54.6% (active).

Consider `COc1ccc(OC)c(NC(=O)c2ccc3c(c2)C(=O)N(c2ccc(OC(C)=O)cc2)C3=O)c1`, for which the inhibition (viability loss, TRAIL sensitization) is -0.949%.

`O=C1CSC(c2ccc(Cl)cc2)N1` (configuration not stated): the inhibition (viability loss, TRAIL sensitization) is 0.721%.

As to `CCOC(=O)C1=C(O)/C(=C/c2cc(C)n(-c3ccccc3)c2C)N=C1C`, the inhibition (viability loss, TRAIL sensitization) was -20.2%.

Regarding `CCCCc1nc(NCc2ccccc2)c(C#N)c2c1CCCC2`, the inhibition (viability loss, TRAIL sensitization) is 4.11%.

In the case of `Cc1ccc(C)c(S(=O)(=O)N2CCN(c3ncnc4sccc34)CC2)c1`, the inhibition (viability loss, TRAIL sensitization) is 66.5% (active).

Consider `Clc1ccc(Nc2ccc3ccccc3n2)cc1`, for which the inhibition (viability loss, TRAIL sensitization) is 22.5%.

As to `Cc1cc(C)cc(NC(=O)CSc2ccccc2)c1`, the inhibition (viability loss, TRAIL sensitization) was -3.71%.

For `CCN(CC)c1ccc(/C=N/Nc2nc(C)cc(C)n2)c(O)c1`, the inhibition (viability loss, TRAIL sensitization) is 51.5% (active).

In the case of `N/C(=N\OC(=O)c1ccc([N+](=O)[O-])cc1)c1ccccn1`, the inhibition (viability loss, TRAIL sensitization) is 24.5%.

With `Cc1ccc(NC(=O)CSCC(=O)N2CCOCC2)cc1`, the inhibition (viability loss, TRAIL sensitization) is -10.5%.

As for `Cc1cccc(NS(=O)(=O)c2ccc(C)c(C(=O)NCc3cccnc3)c2)c1`, the inhibition (viability loss, TRAIL sensitization) is -5.47%.

Take `CC(=O)c1cccc(-c2cnc3c(NC=O)cc(-c4ccc(N(C)C)cc4)cn23)c1`: the inhibition (viability loss, TRAIL sensitization) was 17.5%.

For the compound `COc1ccc(C2=Nc3ccccc3NC(=O)C2N(C(=O)c2cc3ccccc3[nH]2)c2ccccc2)cc1` (configuration not stated), the inhibition (viability loss, TRAIL sensitization) is -7.09%.

Consider `Clc1ccc(-c2cc(-c3ccccn3)on2)c(Cl)c1`, for which the inhibition (viability loss, TRAIL sensitization) is 87.7% (active).

`Cc1cc([N+](=O)[O-])c(=O)[nH]c1C`: the inhibition (viability loss, TRAIL sensitization) was 16.2%.

`Cn1c(NCc2cccnc2)nc2cc(-c3ccc(F)cc3)sc2c1=O`: the inhibition (viability loss, TRAIL sensitization) was 12.2%.

On to `O=c1ccn([C@@H]2O[C@H](CNS(=O)(=O)c3cc4ccccc4s3)[C@@H](O)[C@H]2O)c(=O)[nH]1`, for which the inhibition (viability loss, TRAIL sensitization) is 5.61%.

For `Cc1ccc(-c2ccnc3[nH]n(-c4ccccc4)c(=O)c23)cc1`, the inhibition (viability loss, TRAIL sensitization) is -11.3%.

For `c1ccc(-n2ncc(-c3nn[nH]n3)n2)cc1`, the inhibition (viability loss, TRAIL sensitization) was 8.97%.

Consider `CC1(C(=O)O)CCC(C(=O)Nc2ccc(Cl)c(Cl)c2)C1(C)C` (configuration not stated), for which the inhibition (viability loss, TRAIL sensitization) is -2.64%.

Turning to `C=CCOc1ccc(/C=C2\SC(=S)N(CCC(=O)O)C2=O)cc1`, the inhibition (viability loss, TRAIL sensitization) is 56.9% (active).

In the case of `CC(=O)NNc1cc(=O)c2c(=O)n(C)c(=O)n(C)c2[nH]1`, the inhibition (viability loss, TRAIL sensitization) was 7.17%.

Turning to `COc1cc2c(cc1OC)CN(C(=O)c1cc(S(=O)(=O)N3CCCCC3)ccc1Cl)CC2`, the inhibition (viability loss, TRAIL sensitization) was 1.71%.

Take `Cc1nn(-c2ccccc2)c(Cl)c1/C=N/NC(=O)c1nn(C)cc1[N+](=O)[O-]`: the inhibition (viability loss, TRAIL sensitization) was 54.6% (active).

Turning to `COc1ccc2c(c1)cc1n2CCN=C1NN`, the inhibition (viability loss, TRAIL sensitization) was 6.58%.

For `COc1ccc([C@H]2CC(=O)C[C@@H](CCn3cc(CC4CCCC4)nn3)O2)cc1`, the inhibition (viability loss, TRAIL sensitization) is 6.31%.

Turning to `CC1CCN(C(=O)C2CCN(S(=O)(=O)N3CCC4(CC3)OCCO4)CC2)CC1`, the inhibition (viability loss, TRAIL sensitization) was -3.06%.

For `CCOc1ccc(C(CCc2ccccc2)NC(=O)c2ccc(OC)c(OC)c2)cc1OCC` (configuration not stated), the inhibition (viability loss, TRAIL sensitization) was 30.5%.

For the compound `Cc1cnc(NC(=O)Cn2cnc3c2c(=O)n(C)c(=O)n3C)s1`, the inhibition (viability loss, TRAIL sensitization) is -2.16%.

Turning to `CSc1cc(C)[nH]c(=O)n1`, the inhibition (viability loss, TRAIL sensitization) was -4.86%.

For `COc1cc(C(=O)N(C)Cc2cccc(OC)c2OC)ccc1OCC(=O)Nc1cccc(C(F)(F)F)c1`, the inhibition (viability loss, TRAIL sensitization) is 28.6%.

As to `CCCCCc1c(-c2cccc(Br)c2)ncn1CCc1ccccc1OC`, the inhibition (viability loss, TRAIL sensitization) is 23.2%.

Source of the values: PubChem BioAssay AID624354 (Sanford-Burnham Center for Chemical Genomics, 2012).
